The structures appear in SMILES notation.

This assay concerns HepG2. Description: GSK_TCMDC: Percent inhibition of human HepG2 cell line. Test compounds present at 10uM. Format: functional.
Usually Inhibition stands for how much of the control response was suppressed. A low value points to a response near the control. In turn, `Br.CCCCCCCn1c2c(c(=N)c3c1CCC3)CCCC2` yielded an Inhibition of 46%.
In turn, `O=C(/C=C/c1ccc(Cl)cc1)NCCCCCN1CCCN(C(=O)Nc2ccc(F)c(Cl)c2)CC1` returned an Inhibition of 29%.
Compound `Nc1ncc(-c2ccc(F)cc2)c2ccc(-c3cccc(F)c3)cc12` showed an Inhibition of 34%.
For `Cc1cc(C(=O)Nc2ccc3c(c2)CCN3C2CCN(Cc3cccc4cc[nH]c34)C2)no1` (centres undefined), the Inhibition came to 0%.
Regarding `COc1cccc2cc(C(=O)N[C@@H](CC(C)C)C(=O)N[C@H](/C=N/NC(=O)N3CCN(C)CC3)CCc3ccccc3)oc12.Cl`, the Inhibition worked out at 1%.
In the case of `COc1ccc2nccc([C@@H](O)CN3CCC(NCc4cnc5c(c4)NC(=O)CS5)C(F)C3)c2c1.Cl` (some centres undefined), the Inhibition stood at 0%.
Compound `C=C(F)c1sc(CNCCCNc2nc3ccccc3[nH]2)c(C)c1Br` returned an Inhibition of 15%.
The value for `CN(CCO)Cc1cccc(-c2ccc(NC(=O)c3cccc(C#N)c3)cc2)c1.O=C(O)C(F)(F)F` was 23%; that for `Cc1noc(C)c1-c1ccc2c(Nc3ccc([N+](=O)[O-])cc3)c(C(N)=O)cnc2c1.Cl` was 4%.
Regarding `CN1CCCN(Cc2cccc(-c3cccc(NC(=O)c4cccc(C#N)c4)c3)c2)CC1.O=C(O)C(F)(F)F`, the Inhibition is on record as 18%.
`Cc1ccc2c(c1)nc(N)n2C[C@H](O)c1ccccc1` gave an Inhibition of 0%.
As for `COc1ccc(-c2cccc(NC(=O)c3cccc(Cl)c3)c2)cc1CN1CCN(C)CC1.O=C(O)C(F)(F)F`, the Inhibition was 27%.
As for `CCc1ccc(-n2c(=O)c3cccnc3n2CC(=O)NC2CCCC2)cc1`, the figure is 0%; as for `Cc1ccccc1C1CCN(C2CCC(NC(=O)c3ccc(-c4cccc(C(F)(F)F)c4)o3)CC2)CC1` (centres undefined), 56%.
